# Test results reported in paper PMC8384837, “Expanding the binding specificity for RNA recognition by a PUF domain”.
# Key:
# Experiment in all cases: yeast three-hybrid, YBZ-1, SC-Leu-His + 0.5 mM 3-AT, 4 days
# Details in all cases: tags: N-Gal4 AD-HA kept; label: inside an RPR1-promoter hybrid RNA with tandem MS2 sites; ssRNA
# PUM1 PUF domain R4-QHR = PUM1 PUF domain R4-QHR (Homo sapiens, UniProt Q14671 828-1176, N971Q;Q975R)
# Outline: (§1)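 Repeat regions from input (SC-Leu) and selection (SC-Leu-His + 0.5 mM 3-AT) plates were PCR-amplified and Illumina-sequenced after four days of growth. The cells were strain YBZ-1 with a LexA–MS2 coat fusion and a HIS3 reporter, co-expressing Pumilio-1 PUF domain libraries and matching RNA elements from a centromeric plasmid. The interaction score is the log change in variant frequency from input to selection, taken in log2 with a pseudocount of 1 for absent variants.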
# PUM1 PUF domain R4-RMG = PUM1 PUF domain R4-RMG (Homo sapiens, UniProt Q14671 828-1176, N971R;H972M;Q975G)
# Outline: as §1
# PUM1 PUF domain R8-TWR = PUM1 PUF domain R8-TWR (Homo sapiens, UniProt Q14671 828-1176, N1122T;Y1123W;Q1126R)
# Outline: as §1
# PUM1 PUF domain R5-SDE = PUM1 PUF domain R5-SDE (Homo sapiens, UniProt Q14671 828-1176, C1007S;R1008D;Q1011E)
# Outline: as §1
# PUM1 PUF domain R5-PYF = PUM1 PUF domain R5-PYF (Homo sapiens, UniProt Q14671 828-1176, C1007P;R1008Y;Q1011F)
# Outline: as §1
# PUM1 PUF domain R5-RKE = PUM1 PUF domain R5-RKE (Homo sapiens, UniProt Q14671 828-1176, C1007R;R1008K;Q1011E)
# Outline: as §1
# PUM1 PUF domain R3-MRI = PUM1 PUF domain R3-MRI (Homo sapiens, UniProt Q14671 828-1176, C935M;Q939I)
# Outline: as §1
sequence,measurement,setting,value
GGCUAGAACUAGUGGAUCCCCCGGCGCCCGGCGGCUCGAGCCCGGGUAAGUGUACAUAGUCUGCAUGCCGCCGGGCGCCAUGCCUGCAGGUCGACUCUAGAAAACAUG,binding signal,PUM1 PUF domain R4-QHR,2.26 log2 enrichment (interaction score)
GGCUAGAACUAGUGGAUCCCCCGGCGCCCGGCGGCUCGAGCCCGGGUAAGUGUAAAUAGUCUGCAUGCCGCCGGGCGCCAUGCCUGCAGGUCGACUCUAGAAAACAUG,binding signal,PUM1 PUF domain R4-RMG,2.77 log2 enrichment (interaction score)
same,binding signal,PUM1 PUF domain R8-TWR,4.94 log2 enrichment (interaction score)
GGCUAGAACUAGUGGAUCCCCCGGCGCCCGGCGGCUCGAGCCCGGGUAAGUGUGAAUAGUCUGCAUGCCGCCGGGCGCCAUGCCUGCAGGUCGACUCUAGAAAACAUG,binding signal,PUM1 PUF domain R5-SDE,2.31 log2 enrichment (interaction score)
GGCUAGAACUAGUGGAUCCCCCGGCGCCCGGCGGCUCGAGCCCGGGUAAGUGUUAAUAGUCUGCAUGCCGCCGGGCGCCAUGCCUGCAGGUCGACUCUAGAAAACAUG,binding signal,PUM1 PUF domain R5-PYF,2.41 log2 enrichment (interaction score)
same,binding signal,PUM1 PUF domain R5-RKE,3.74 log2 enrichment (interaction score)
GGCUAGAACUAGUGGAUCCCCCGGCGCCCGGCGGCUCGAGCCCGGGUAAGCGUAAAUAGUCUGCAUGCCGCCGGGCGCCAUGCCUGCAGGUCGACUCUAGAAAACAUG,binding signal,PUM1 PUF domain R8-TWR,5.17 log2 enrichment (interaction score)
GGCUAGAACUAGUGGAUCCCCCGGCGCCCGGCGGCUCGAGCCCGGGUAAGUGUCAAUAGUCUGCAUGCCGCCGGGCGCCAUGCCUGCAGGUCGACUCUAGAAAACAUG,binding signal,PUM1 PUF domain R5-RKE,3.39 log2 enrichment (interaction score)
GGCUAGAACUAGUGGAUCCCCCGGCGCCCGGCGGCUCGAGCCCGGGUAAGUGUAAUUAGUCUGCAUGCCGCCGGGCGCCAUGCCUGCAGGUCGACUCUAGAAAACAUG,binding signal,PUM1 PUF domain R3-MRI,1.25 log2 enrichment (interaction score)
GGCUAGAACUAGUGGAUCCCCCGGCGCCCGGCGGCUCGAGCCCGGGUAAGUGUAAGUAGUCUGCAUGCCGCCGGGCGCCAUGCCUGCAGGUCGACUCUAGAAAACAUG,binding signal,PUM1 PUF domain R3-MRI,5.12 log2 enrichment (interaction score)
